PubChem BioAssay (Tox21)
Several values for one entry are separate records, joined by “and”; a condition that tells them apart may be missing. Identical values can stand only once. Inconclusive results are not listed. Where a call stands in place of a potency, no number is given. Where a structure was tested more than once in an assay, its records may differ in their call. Activity calls are given as the source filed them. Calls come from the whole dose curve; as a rule, active = well fitted cell-killing curve with a large enough effect in the repeat runs; inconclusive = weak or mixed curves, or effect the other way; inactive = no such curve, though single readings can be large or run the other way.

Test: qHTS assay for identifying genotoxic compounds that show differential cytotoxicity against isogenic chicken DT40 cell lines with known DNA damage response pathways - wild type cell line (AID 743012); note: nearly all actives have a fitted effect of over 60% in size
Conditions: DT40 wild type chicken cells viability, CellTiter-Glo, 40 h; series mostly up to 68.4 µM
Text: U.S. Tox21 Program National Center for Advancing Translational Sciences [NCATS] NIH Chemical Genomics Center [NCGC] U.S. Environmental Protection Agency [EPA] National Institutes of Environmental Health Sciences [NIEHS] National Toxicology Program [NTP] U.S. Food and Drug Administration [FDA] Tox21 Assay Overview: DNA repair pathways play a critical role in cellular homeostasis by repairing DNA damage induced by endogenous processes and xenobiotics. Isogenic chicken DT40 cell lines deficient in different DNA repair pathways can be used to identify genotoxic compounds and aid in characterizing the nature of the DNA damage induced. Two DNA repair-deficient cell lines with disrupted genes, Rad54/Ku70 or Rev3, were used to screen the Tox21 10K compound library. Possible genotoxicity was based on the presence of a significant increase in cytotoxicity in one or more of the DNA repair-deficient cell lines compared to that observed in the parental DNA repair-proficient cell line. CellTiter Glo viability assay (Promega, Madison, WI) was used to measure cell viability in these cells after compound treatment. This assay includes the data from the wild type cell line.
Tox21 Assay Protocol Summary: 300 DT40 wild type cells in 5 uL/well were dispensed into white, solid-bottom 1536-well plates using a Multidrop Combi (ThermoFisher Scientific, Waltham, MA) dispenser. After the assay plates were incubated at 37 C/5% CO2 for approximately 0.5 hour, 23 nL of compounds dissolved in DMSO, positive controls or DMSO only was transferred into the assay plate by a pintool work station (Kalypsys, San Diego, CA). The assay plates were incubated at 37 C/5% CO2 for 40 hours. After 5 uL per well of CellTiter-Glo reagent was added into each well of the assay plates, the plates were incubated for 30 min at room temperature and the luminescence intensity of the plates was measured using a ViewLux (PerkinElmer, Shelton, CT) plate reader.
Potency is the fitted concentration of half-maximal effect.

Question: For CS/C(C)=N/OC(=O)N(C)SN(C)C(=O)O/N=C(\C)SC, which Potency is on record?
Answer: The Potency was 6.86 µM (active).

Question: For O=C(NC(=O)c1c(F)cccc1F)Nc1cc(Cl)c(Oc2ncc(C(F)(F)F)cc2Cl)c(Cl)c1, which Potency is on record?
Answer: Its Potency is 1.17 µM (active).

Question: For C=CC(=O)OC, which Potency is on record?
Answer: The Potency was “inactive”.

Question: With CC(C)(OO)c1ccccc1 as the compound, how does the Potency read?
Answer: The Potency was 30.6 µM (active).

Question: For O=C1CN=C(c2ccccc2)c2cc(Cl)ccc2N1CC1CC1, which Potency is on record?
Answer: The Potency was 18.8 µM (active).

Question: With CC1(C)CCC(Cc2ccc(Cl)cc2)C1(O)Cn1cncn1 (stereo not given) as the compound, how does the Potency read?
Answer: The Potency was 27.3 µM (active).

Question: With ClCC(Br)CBr (stereo not given) as the compound, how does the Potency read?
Answer: The Potency was “inactive”.

Question: Which Potency does the source give for CCC(C)(NC(=O)c1cc(Cl)c(C)c(Cl)c1)C(=O)CCl (stereo not given) here?
Answer: The Potency was 6.9 µM (active).

Question: For CC(=O)NC1CCSC1=O (stereo not given), which Potency is on record?
Answer: Its Potency is “inactive”.

Question: For NC(=O)CI, which Potency is on record?
Answer: Its Potency is “inactive”.

Question: With Cc1ccc2ccccc2c1 as the compound, how does the Potency read?
Answer: Its Potency is “inactive”.

Question: With CCOS(C)(=O)=O as the compound, how does the Potency read?
Answer: Its Potency is “inactive”.

Question: Which Potency does the source give for CCOP(O)OCC here?
Answer: The Potency was “inactive”.

Question: Which Potency does the source give for O=C1NCN(c2ccccc2)C12CCN(CCCOc1ccc(F)cc1)CC2 here?
Answer: Its Potency is 10.6 µM (active).

Question: Which Potency does the source give for NC(=O)C(Cl)(Cl)Cl here?
Answer: Its Potency is “inactive”.

Question: For CCOP(=S)(Oc1ccc([N+](=O)[O-])cc1)c1ccccc1 (stereo not given), which Potency is on record?
Answer: The Potency was “inactive”.

Question: With C=CCN1CC[C@]23c4c5ccc(O)c4O[C@H]2C(=O)CC[C@@]3(O)[C@H]1C5 as the compound, how does the Potency read?
Answer: The Potency was “inactive”.

Question: With C=CC(=O)OC(C)(C)C as the compound, how does the Potency read?
Answer: The Potency was “inactive”.

Question: Which Potency does the source give for CCCCc1c(C)nc(NCC)nc1OS(=O)(=O)N(C)C here?
Answer: Its Potency is 15.4 µM (active).

Question: With O=[N+]([O-])c1ccc(F)c([N+](=O)[O-])c1 as the compound, how does the Potency read?
Answer: The Potency was “inactive”.

Question: For CCOC(=O)[C@]1(c2ccccc2)Oc2ccccc2[C@@H]1N, which Potency is on record?
Answer: The Potency was 48.6 µM (active).

Question: For O=Cc1ccc2c(c1)OCO2, which Potency is on record?
Answer: The Potency was “inactive”.

Question: For O=C(Nc1ccccc1)Nc1ccnc(Cl)c1, which Potency is on record?
Answer: The Potency was 17.2 µM (active).

Question: Which Potency does the source give for C/C(=C\c1ccccc1)[N+](=O)[O-] here?
Answer: The Potency was 5.45 µM (active).

Question: For BrCCCCBr, which Potency is on record?
Answer: The Potency was “inactive”.

Question: For CCOP(=S)(OCC)SCn1nnc2ccccc2c1=O, which Potency is on record?
Answer: Its Potency is 7.7 µM (active).

Question: For CCC(Br)(CC)C(=O)NC(N)=O, which Potency is on record?
Answer: The Potency was “inactive”.

Question: With CC(Cl)Cl as the compound, how does the Potency read?
Answer: Its Potency is “inactive”.

Question: Which Potency does the source give for C/C=C/C=O here?
Answer: Its Potency is “inactive”.

Question: With CC(c1ccc(O)cc1)(c1ccc(O)cc1)c1ccc(O)cc1 as the compound, how does the Potency read?
Answer: The Potency was 27.3 µM (active).

Question: Which Potency does the source give for ClCCCCBr here?
Answer: Its Potency is “inactive”.

Question: For Cn1sc(Cl)cc1=O, which Potency is on record?
Answer: Its Potency is “inactive and 19.3 µM (active)”.

Question: Which Potency does the source give for C=COC(C)=O here?
Answer: Its Potency is “inactive”.

Question: With O=C1C(=O)c2cccc3cccc1c23 as the compound, how does the Potency read?
Answer: Its Potency is 2.73 µM (active).

Question: With C[C@H]1CNCCc2ccc(Cl)cc21 as the compound, how does the Potency read?
Answer: The Potency was 26.6 µM (active).

Question: For CCCCCCC#N, which Potency is on record?
Answer: The Potency was “inactive”.

Question: Which Potency does the source give for Cc1ccccc1C(=O)Nc1cccc(OC(C)C)c1 here?
Answer: Its Potency is 48.6 µM (active).

Question: Which Potency does the source give for CO[C@@H]1[C@H](OC(=O)NC(=O)CCl)CC[C@]2(CO2)[C@H]1[C@@]1(C)O[C@@H]1CC=C(C)C here?
Answer: Its Potency is 0.0006 µM (active).

Question: With O=C(OC1CCCCC1)c1ccccc1C(=O)OC1CCCCC1 as the compound, how does the Potency read?
Answer: The Potency was 28.8 µM (active).

Question: Which Potency does the source give for COC1=CC(=O)O[C@@H](CCc2ccccc2)C1 here?
Answer: Its Potency is “inactive”.
